# Measurements from PubChem BioAssay (Tox21).
# Where “and” joins values, the source holds several entries; their conditions need not be identical. Equal entries are not always repeated. Calls of active or inactive are those of the source. Where a call stands in place of a potency, no number is given. The call rests on the fitted dose curve; in most records, active means well fitted activation curve with a large enough effect in the repeat runs; inconclusive means weak or mixed curves; inactive means flat fitted curve, though single readings scatter.
# Biological target: KiSS-1 receptor (Homo sapiens) (UniProt Q969F8)
# Assay: Human kisspeptin (KISS1R) small molecule agonists, calcium flux assay in KISS1R-HEK293 cells (AID 1920064)
# Procedure, shortened: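 Measures KISS1R agonism through calcium-sensitive dye fluorescence in stably transfected HEK293 cells, read for 3 min after pin-tool compound delivery; 15-point titrations in triplicate.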
# Potency means the concentration at half of the fitted maximal effect.
# Chain of KiSS-1 receptor (Homo sapiens) (Q969F8 whole entry, looked up): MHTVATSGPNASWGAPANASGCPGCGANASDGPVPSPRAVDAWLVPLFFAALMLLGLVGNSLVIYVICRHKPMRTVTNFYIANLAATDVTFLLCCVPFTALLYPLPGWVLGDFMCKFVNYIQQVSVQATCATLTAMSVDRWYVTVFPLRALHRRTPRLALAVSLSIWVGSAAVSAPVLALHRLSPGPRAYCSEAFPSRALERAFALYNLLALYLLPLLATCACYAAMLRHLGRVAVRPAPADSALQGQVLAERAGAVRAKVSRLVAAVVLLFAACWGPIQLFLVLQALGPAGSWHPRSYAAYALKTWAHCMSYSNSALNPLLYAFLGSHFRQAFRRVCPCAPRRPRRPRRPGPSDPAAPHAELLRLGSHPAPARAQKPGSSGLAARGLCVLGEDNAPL
row,Structure (SMILES),Potency
1,CCC(C)C1N=C(C)C(C)S1 (stereo not drawn),inactive
2,O=Cc1ccc(C(=O)O)cc1,inactive
3,C(=C\c1ccccc1)/c1ccccc1,inactive
4,COc1cccc(OC)c1C(=O)O,inactive
5,CN1CCCC1=O,inactive
6,CC(C)c1cc2c(cc1S(=O)(=O)O)[C@@]1(C)CCC[C@@](C)(C(=O)O)[C@@H]1CC2,inactive
7,Cc1c(C(=O)c2c[nH]n(C)c2=O)ccc(S(C)(=O)=O)c1C1=NOCC1,inactive
8,CC1(C)C(=O)N(Br)C(=O)N1Cl,inactive
9,FC(F)(F)C(F)(F)C(F)(F)C(F)(F)C(F)(F)C(F)(F)CCI,inactive
10,Nc1cc(-c2ccncc2)c[nH]c1=O,inactive
11,CCOc1cc(NC(C)=O)ccc1C(=O)OC,inactive
12,O=[N+]([O-])c1cncn1CCN1CCOCC1,inactive
13,C=CC(=O)CC,inactive
14,COCCCOc1ccnc(CS(=O)c2nc3ccccc3[nH]2)c1C (stereo not drawn),inactive
15,Cc1cc(C)c(C)c(O)c1,inactive
16,CC(C)Nc1ccccc1,inactive
17,Nc1ccc(S(=O)(=O)Nc2ccc(Cl)nn2)cc1,inactive
18,CN(C)c1ccc(Cc2ccc(N(C)C)cc2)cc1,inactive
19,CCCCC(CC)COCC1CO1 (stereo not drawn),inactive

row,Structure (SMILES),Potency
1,CC(=O)/C=C/C1C(C)=CCCC1(C)C (stereo not drawn),inactive
2,CCOC(=O)C(C)Oc1ccc(Oc2cnc3cc(Cl)ccc3n2)cc1 (stereo not drawn),inactive
3,O=C(O)c1ccccc1C(c1ccc(O)cc1)c1ccc(O)cc1,inactive
4,CCCCN=C(N)N=C(N)N,inactive
5,O=C1OC2(c3cc(Br)c(O)c(Br)c3Oc3c2cc(Br)c(O)c3Br)c2c(Cl)c(Cl)c(Cl)c(Cl)c21,55 µM (active) and 33.4 µM (active)
6,COc1nc(C)nc(NC(=O)NS(=O)(=O)c2ccccc2OCCCl)n1,inactive
7,CC(=O)Oc1cccc(O)c1,inactive
8,O=S1(=O)OC(c2ccc(O)cc2)(c2ccc(O)cc2)c2ccccc21,inactive
9,CCCOCCOCCO,inactive
10,NS(=O)(=O)c1ccccc1Cl,inactive
11,Nc1nc(=O)n([C@@H]2O[C@H](CO)[C@@H](O)[C@@H]2F)cc1I,inactive
12,CC/C=C\C#N,inactive
13,CCCC(=O)OCC(COC(=O)CCC)OC(=O)CCC,inactive
14,O=C(O)CC(=O)O,inactive
15,CN=C(NC#N)NCCSCc1nc[nH]c1C,inactive
16,CC1CCCC(=O)C1=O (stereo not drawn),inactive
17,C=C(C)C(=O)OCCOP(=O)(O)O,inactive
18,COc1cc(C(=O)N2CCCCCCC2)cc(OC)c1OC,inactive
19,CC(C)[C@H]1CC[C@@H](C)CC1=O,inactive
